Reference: PubChem BioAssay (NCI)
About 79,000 compounds went through this panel and 15% of them were active in at least one assay; those are over-represented in the sample as a whole. Activity calls are given as the source filed them. Cut-off read from the data, not from the text of the source: active = growth inhibition above about 70%; inactive = the rest.

Assays:
[1] = NCI Yeast Anticancer Drug Screen. Data for the rad52 strain (AID 147);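 note: 0% = growth of vehicle-treated control cultures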; details: S. cerevisiae rad52 mutant growth inhibition, hits give high values
Method in brief: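 Here a repair-compromised yeast strain receives each compound; its growth is then quantified and normalised to vehicle-only controls.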

[2] = NCI Yeast Anticancer Drug Screen. Data for the wt1 strain (AID 149);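 note: 0% = growth of vehicle-treated wt1 cultures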; details: S. cerevisiae wt1 strain (SPY 50644) growth inhibition, hits give high values
Method in brief: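 Compounds are added to wt1 yeast cultures. Growth is then measured. Inhibition is expressed relative to vehicle-treated controls.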

[3] = NCI Yeast Anticancer Drug Screen. Data for the rad50EPP+ strain (AID 151);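 note: 0% = growth of vehicle-treated control cultures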; details: S. cerevisiae rad50 mutant strain, hits give high values
Method in brief: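 Read-out is yeast growth inhibition relative to vehicle; cells used were the rad50EPP+ strain.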

[4] = NCI Yeast Anticancer Drug Screen. Data for the mgt1 strain (AID 153); details: S. cerevisiae mgt1 mutant growth inhibition, hits give high values
Method in brief: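 Measured: inhibition of mgt1 yeast growth by compound, normalized to vehicle-treated cultures.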

[5] = NCI Yeast Anticancer Drug Screen. Data for the rad50 strain (AID 155);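 note: 0% = growth of vehicle-only cultures of the same strain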; details: S. cerevisiae rad50 strain growth inhibition, hits give high values
Method in brief: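 Inhibition values express reduced yeast growth in compound-treated cultures relative to vehicle-treated controls.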

[6] = NCI Yeast Anticancer Drug Screen. Data for the mec2-1 strain (AID 157); details: S. cerevisiae mec2-1 strain, hits give high values
Method in brief: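 Using mec2-1 yeast: add compound, measure growth, express inhibition versus vehicle-treated cultures.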

[7] = NCI Yeast Anticancer Drug Screen. Data for the rad14 strain (AID 159);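 note: 0% = growth of vehicle-treated control cultures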; details: S. cerevisiae rad14 strain growth inhibition, hits give high values
Method in brief: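 A mutant yeast strain defective in DNA damage repair is treated with compound; inhibition of its growth is scored against untreated, vehicle-exposed cultures.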

[8] = NCI Yeast Anticancer Drug Screen. Data for the sgs1 mgt1 strain (AID 161);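 note: 0% = growth of cultures given vehicle only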; details: S. cerevisiae sgs1 mgt1 strain, hits give high values
Method in brief: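 Compounds are added to genetically altered yeast, and growth is compared with cultures given vehicle alone to give percent inhibition.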

[9] = NCI Yeast Anticancer Drug Screen. Data for the CLN2oe strain (AID 163);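 note: 0% = growth of vehicle-only control cultures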; details: S. cerevisiae CLN2oe strain, hits give high values
Method in brief: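 Whole-cell yeast growth assay. A strain engineered for altered cell-cycle control received compound, and inhibition relative to vehicle-treated cultures was recorded.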

[10] = NCI Yeast Anticancer Drug Screen. Data for the cln2 rad14 strain (AID 165);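 note: 0% = growth equal to vehicle treated cultures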; details: S. cerevisiae cln2 rad14 strain, hits give high values
Method in brief: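 Yeast strain cln2 rad14, bearing defects in cell cycle control and DNA repair, serves as the test system; values reflect growth inhibition compared with vehicle.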

[11] = NCI Yeast Anticancer Drug Screen. Data for the bub3 strain (AID 167); details: S. cerevisiae bub3 mutant strain, hits give high values
Method in brief: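 Steps: expose the mutant yeast strain to compound; grow alongside vehicle-treated cultures; measure growth; express inhibition against the vehicle cultures.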

[12] = NCI Yeast Anticancer Drug Screen. Data for the wt2 strain (AID 169);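 note: 0% = growth of vehicle-treated yeast cultures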; details: S. cerevisiae wt2 strain growth inhibition, hits give high values
Method in brief: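 Treated yeast vs. vehicle-treated yeast: growth inhibition determined.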

[13] = NCI Yeast Anticancer Drug Screen. Data for the mlh1 strain (AID 171);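 note: 0% = growth of vehicle-treated control cultures of the same strain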; details: S. cerevisiae mlh1 strain growth inhibition, hits give high values
Method in brief: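 A yeast strain with a defined genetic lesion serves as the test organism. Cultures receive compound or vehicle, and growth is measured.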

[14] = NCI Yeast Anticancer Drug Screen. Data for the mlh1 rad18 strain (AID 175); details: S. cerevisiae mlh1 rad18 strain growth inhibition, hits give high values
Method in brief: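 Steps: expose repair-defective yeast to compound; measure growth; express inhibition against vehicle-treated controls.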

[15] = NCI Yeast Anticancer Drug Screen. Data for the rad18 strain (AID 177); details: S. cerevisiae rad18 mutant growth inhibition, hits give high values
Method in brief: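 Measured value is growth inhibition of a yeast strain bearing a DNA repair alteration, referenced to vehicle-treated cells.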

[16] = NCI Yeast Anticancer Drug Screen. Data for the sgs1 strain (AID 173);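 note: 0% = growth of vehicle-only control cultures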; details: S. cerevisiae sgs1 mutant, hits give high values
Method in brief: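 A genetically defined yeast mutant is incubated with the test compound, and its growth is compared to that of the same strain given vehicle.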

[17] = at 5.0 µM (retest, dose inferred, filed as 0.5)
[18] = at 50.0 µM (retest, dose inferred, filed as 5.0)

Measured: growth inhibition

CCCC/C=C/C(CC)(C(=O)OCC)C(=O)OCC
inactive: [1]; at 1.2 µM -1% | [1]; at 3.7 µM -2% | [1]; at 11.0 µM -4% | [1]; at 33.0 µM -1% | [1]; at 100.0 µM -2% | [2]; at 1.2 µM -2% | [2]; at 3.7 µM -3% | [2]; at 11.0 µM -5% | [2]; at 33.0 µM -7% | [2]; at 100.0 µM -9% | [3]; at 1.2 µM -2% | [3]; at 3.7 µM 1% | [3]; at 11.0 µM -2% | [3]; at 33.0 µM 3% | [3]; at 100.0 µM 39% | [4]; at 1.2 µM -3% | [4]; at 3.7 µM -1% | [4]; at 11.0 µM -2% | [4]; at 33.0 µM -5% | [4]; at 100.0 µM -3% | [5]; at 1.2 µM -2% | [5]; at 3.7 µM -4% | [5]; [17] -9% | [5]; at 11.0 µM -3% | [5]; at 33.0 µM -3% | [5]; [18] -11% | [5]; at 50.0 µM 3.6% | [5]; at 100.0 µM -6% | [6]; at 1.2 µM 0% | [6]; at 3.7 µM -1% | [6]; [17] 5% | [6]; at 11.0 µM -2% | [6]; at 33.0 µM -1% | [6]; [18] 43% | [6]; at 50.0 µM -11.7% | [6]; at 100.0 µM -1% | [7]; at 1.2 µM -2% | [7]; at 3.7 µM -5% | [7]; at 11.0 µM -2% | [7]; at 33.0 µM -1% | [7]; at 100.0 µM 1% | [8]; [17] -3% | [8]; [18] 33% | [8]; at 50.0 µM 10.6% | [9]; at 1.2 µM -4% | [9]; at 3.7 µM 0% | [9]; at 11.0 µM -6% | [9]; at 33.0 µM -7% | [9]; at 100.0 µM -3% | [10]; [17] 6% | [10]; [18] 24% | [10]; at 50.0 µM 16.6% | [11]; at 1.2 µM 0% | [11]; at 3.7 µM -1% | [11]; [17] 11% | [11]; at 11.0 µM 1% | [11]; at 33.0 µM 6% | [11]; [18] 52% | [11]; at 50.0 µM 24.1% | [11]; at 100.0 µM 11% | [12]; at 1.2 µM -3% | [12]; at 3.7 µM -4% | [12]; at 11.0 µM -5% | [12]; at 33.0 µM -5% | [12]; at 100.0 µM -5% | [13]; at 1.2 µM -3% | [13]; at 3.7 µM -6% | [13]; at 11.0 µM -5% | [13]; at 33.0 µM -2% | [13]; at 100.0 µM 5% | [14]; [17] 7% | [14]; [18] 36% | [14]; at 50.0 µM -8.65% | [15]; at 1.2 µM -1% | [15]; at 3.7 µM 3% | [15]; at 11.0 µM 4% | [15]; at 33.0 µM 3% | [15]; at 100.0 µM 7%

COC(=O)C1=C(C(=O)OC)C2(C)C=CC1O2 (stereo unspecified)
inactive: [1]; at 1.2 µM -1% | [1]; at 3.7 µM -4% | [1]; at 11.0 µM 21% | [2]; at 1.2 µM 0% | [2]; at 3.7 µM 7% | [2]; at 11.0 µM 30% | [2]; at 33.0 µM 62% | [3]; at 1.2 µM -11% | [3]; at 3.7 µM -34% | [3]; at 11.0 µM -12% | [3]; at 33.0 µM 20% | [3]; at 100.0 µM 19% | [4]; at 1.2 µM -4% | [4]; at 3.7 µM -9% | [4]; at 11.0 µM -3% | [4]; at 33.0 µM 32% | [5]; at 1.2 µM -15% | [5]; at 3.7 µM -13% | [5]; [17] -135% | [5]; at 11.0 µM 7% | [5]; [18] 53% | [6]; at 1.2 µM -2% | [6]; at 3.7 µM -1% | [6]; [17] -43% | [6]; at 11.0 µM 1% | [6]; at 33.0 µM 26% | [6]; [18] 43% | [7]; at 1.2 µM 1% | [7]; at 3.7 µM 15% | [7]; at 11.0 µM 17% | [7]; at 33.0 µM 33% | [8]; [17] -55% | [8]; [18] 63% | [9]; at 1.2 µM -7% | [9]; at 3.7 µM -5% | [9]; at 11.0 µM -4% | [9]; at 33.0 µM 15% | [9]; at 100.0 µM 42% | [10]; [17] -46% | [10]; [18] -7% | [10]; at 50.0 µM 19.1% | [11]; at 1.2 µM -9% | [11]; at 3.7 µM -3% | [11]; [17] -62% | [11]; at 11.0 µM 10% | [12]; at 1.2 µM -4% | [12]; at 3.7 µM -3% | [12]; at 11.0 µM 52% | [16]; at 1.2 µM -4% | [16]; at 3.7 µM -4% | [16]; at 11.0 µM 33% | [14]; [17] -114% | [14]; [18] 48% | [15]; at 1.2 µM -10% | [15]; at 3.7 µM -6% | [15]; at 11.0 µM 10% | [15]; at 33.0 µM 62%
active: [1]; at 33.0 µM 70% | [1]; at 100.0 µM 91% | [2]; at 100.0 µM 93% | [4]; at 100.0 µM 86% | [5]; at 33.0 µM 72% | [5]; at 50.0 µM 81.2% | [5]; at 100.0 µM 91% | [6]; at 50.0 µM 86.8% | [6]; at 100.0 µM 87% | [7]; at 100.0 µM 87% | [8]; at 50.0 µM 82.2% | [11]; at 33.0 µM 75% | [11]; [18] 74% | [11]; at 50.0 µM 89.6% | [11]; at 100.0 µM 94% | [12]; at 33.0 µM 91% | [12]; at 100.0 µM 97% | [16]; at 33.0 µM 84% | [16]; at 100.0 µM 95% | [14]; at 50.0 µM 86.2% | [15]; at 100.0 µM 89%
